Bioassay records as filed in PubChem.
A selection: hits, their analogues and other compounds. The true share with any hit is near 27%.
CYP2C19 inh = blockers of cytochrome P450 2C19 activity – biochemical, luminescence, ADME assay, primary screen; P33261; CYP2C19 Supersomes, luciferin-H EGE luminescence, 30 min; inhibition, % at 5 µM; actives 21% (n = 96,000);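 active means CYP2C19 inhibition above a set limit at 5 µM in the primary screen, cut at about 50% in these data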
Cav3 T inh = Cav3.2 calcium influx blockers – cell-based, Fluo-4 calcium fluorescence, FDSS, MLSMR library, primary screen. Voltage-dependent T-type calcium channel subunit alpha-1H (Homo sapiens), O95180. Cav3.2-expressing cells; stronger effect = lower value. actives 4% (n = 100,000). B-score at 10 µM. AID 449739, 2010;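 active means single-dose well whose peak fluorescence ratio is a statistical outlier from its plate by either plate-standardised score or position-corrected B-score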
CYP2C19 act = human CYP2C19 activators, primary screen, biochemical, luminescence | AID 1025, 2008 | 96,000 tested, under 10 active | recombinant CYP2C19, luciferin-H EGE luminescence; stronger effect = higher value; 0 = fully inhibited enzyme, 1 = untreated enzyme | activation factor at 5 µM | Cytochrome P450 2C19 (Homo sapiens), P33261;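 active means activation factor of at least 2 at 5 µM in the primary screen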
CYP2C9 inh = blockers of cytochrome P450 2C9 activity – biochemical, luminescence, ADME assay, primary screen | P11712 | AID 777, 2007 | CYP2C9 Supersomes, luciferin-H conversion | inhibition, % at 5 µM | actives 20% (n = 96,000);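 active means blocking of liver enzyme CYP2C9 beyond about 50% at 5 µM, limit read from the data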
CYP2C9 activ = human CYP2C9 activators, primary screen, biochemical, luminescence; activation factor at 5 µM; recombinant CYP2C9, luciferin-H conversion; stronger effect = higher value; factor 1 = untreated enzyme, 0 = blocked; AID 1024, 2008; actives 1.4% (n = 96,000); Cytochrome P450 2C9 (Homo sapiens), P11712;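 active means activation factor of 2 or more for CYP2C9 at a 5 µM dose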
Each line names hits and unclear results; the compound was inactive in the other large screens.

O=C(O[C@@H]1OC2COC(=O)c3cc(O)c(O)c(O)c3-c3c(cc(O)c(O)c3O)C(=O)O[C@@H]([C@H]1O)[C@@H]2O)c1cc(O)c(O)c(O)c1	none (no result: CYP2C19 inh, CYP2C19 act, CYP2C9 inh, CYP2C9 activ)
CC12CC(NC(=O)N1CCc1ccccc1)c1cc(Cl)ccc1O2 (stereo unspecified)	none (no result: CYP2C19 inh, CYP2C19 act, CYP2C9 inh, CYP2C9 activ)
Cc1cc(C)c2nc(N3CCCN(C(=O)c4cnccn4)CC3)c(C#N)cc2c1	none
COc1cccc(-n2sc3c(c2=S)-c2cc(OC)ccc2NC3(C)C)c1	CYP2C9 inh 69
CC1(C)CC(=O)C(C(c2cccnc2)C2C(=O)CC(C)(C)CC2=O)C(=O)C1	none
CCC(=O)NCCc1nc(-c2ccccc2)no1	none (no result: CYP2C19 inh, CYP2C19 act, CYP2C9 inh, CYP2C9 activ)
O=C(COc1cccc(Cl)c1)Nc1nc(-c2ccc(S(=O)(=O)N3CCOCC3)cc2)cs1	none (no result: CYP2C19 inh, CYP2C19 act, CYP2C9 inh, CYP2C9 activ)
CCC(C)SCc1nc2ccccc2[nH]1 (stereo unspecified)	CYP2C19 inh 93.1
COc1ccc(-c2c(NC(=O)C(C)C)n(C)c3ccccc3c2=O)cc1	none
N#Cc1nc(-c2ccccc2F)oc1NCc1ccccc1	CYP2C9 inh 66 (no result: Cav3 T inh)
C=CCOC(=O)C1C(=O)CC(C)(O)C(C(=O)OCC=C)C1c1ccc(OC)cc1 (stereo unspecified)	CYP2C19 inh 52.5 (no result: Cav3 T inh)
COc1cccc(C(=O)CSc2nc3ccccc3n2CC(=O)N(C(C)C)C(C)C)c1	none (no result: CYP2C19 inh, CYP2C19 act, CYP2C9 inh, CYP2C9 activ)
CCn1c(SC)nnc1-c1sc2cc(Cl)ccc2c1Cl	none
CC(C)CC(NC(=O)OC(C)(C)C)C(=O)NCc1ccccc1 (stereo unspecified)	none
Cc1cccc(N2C(=O)CC(Sc3nc(C)cc(C)n3)C2=O)c1 (stereo unspecified)	none
O=C(COc1ccccc1)N1CCN(S(=O)(=O)c2cccs2)CC1	CYP2C19 inh 64
O=C(NCc1cccs1)c1cccc(Nc2nc3ccc(Br)cc3[nH]2)c1	CYP2C9 inh 83
CCn1c(SCC(=O)N2CCCc3ccccc32)nnc1-c1ccco1	CYP2C19 inh 71
Nc1nonc1C(=O)NC(c1ccccc1)c1ccccc1	CYP2C19 inh 90, CYP2C9 inh 78
Nc1nc(SCC(=O)N2CCCc3ccccc32)n(-c2ccccc2)n1	CYP2C19 inh 75
CCCCN(CCCC)Cc1cc2ccccc2c2c1COC2	none
Cc1ccc(C2CC(c3cccc(C)c3)n3ncnc3N2)cc1 (stereo unspecified)	CYP2C19 inh 96, CYP2C9 inh 57
Cc1cccc(OCCn2c(NC(=O)c3ccco3)nc3ccccc32)c1	none
COc1ccc(/C=C(/NC(=O)c2ccccc2)C(=O)N/N=C/c2cccs2)cc1OC	none
CCSCCOC(=O)C1=C(C)NC(=O)NC1c1cccc(OC)c1OC (stereo unspecified)	CYP2C19 inh 80
CCOC(=O)c1[nH]c(C)c(C(=O)OCC(=O)N2CCCCC2C)c1C (stereo unspecified)	CYP2C9 inh 72
CC(C)c1ccc(NC(=O)CCNS(=O)(=O)c2cccc3nsnc23)cc1	none
CCOC(=O)C1CCN(C(=O)COc2ccc(N(C)S(=O)(=O)c3cccs3)cc2)CC1	CYP2C19 inh 62, CYP2C9 inh 90
O=C(Nc1cccc(NS(=O)(=O)c2ccc(S(=O)(=O)NC3CC3)cc2)c1)c1ccccn1	CYP2C19 inh 99, CYP2C9 inh 97
Cc1ccc(-c2nnc(SCc3nc(N)nc(Nc4ccccc4C)n3)n2N)cc1	none (no result: Cav3 T inh)
CCC(=O)Nc1cc(C)c(NC(=O)c2ccccc2OC)cn1	CYP2C9 activ 2.6
CCn1c(CCNC(=O)c2cccs2)nnc1SCC(=O)Nc1cccc(Cl)c1	none (no result: CYP2C19 inh, CYP2C19 act, CYP2C9 inh, CYP2C9 activ)
O=C(O)C1CCCCC1C(=O)NCCc1cccc(Cl)c1 (stereo unspecified)	none
Cc1cccc(C)c1NC(=O)N1CCC(n2c(=O)[nH]c3ccccc32)CC1	none
Cc1ccc(S(=O)(=O)Nc2nc3ccc(S(=O)(=O)N4CCCC4)cc3s2)cc1	CYP2C9 inh 98.0
O=C1/C(=C/c2cccnc2)Sc2ccccc21	CYP2C19 inh 78, CYP2C9 inh 66
COc1cccc(-c2nn(C)c3sc(C(=O)N4CCN(c5ccccn5)CC4)cc23)c1	CYP2C9 inh 80
COC(=O)c1sc(NC(=O)C2CCCO2)c(C(=O)OC)c1C (stereo unspecified)	CYP2C19 inh 51
Cn1nnnc1SCC(=O)Nc1ccccc1N1CCCCC1	none (no result: CYP2C19 inh, CYP2C19 act, CYP2C9 inh, CYP2C9 activ)
O=C(Cn1c(C(F)(F)F)nc2ccccc21)Oc1cccc(C(F)(F)F)c1	none
COc1ccc(N(CC(=O)Nc2ccc(S(=O)(=O)N3CCCCC3)cc2)S(C)(=O)=O)cc1OC	CYP2C9 inh 53
COc1ccc(C2C3=C(CC(C)(C)CC3=O)Nc3cc4c(cc32)OCO4)cc1 (stereo unspecified)	CYP2C9 inh 70.1
Cc1ccc2c(c1)c1ncnc(N3CCC4(CC3)OCCO4)c1n2C	CYP2C9 inh 61.9 (no result: Cav3 T inh)
